The text below walks through data of PubChem BioAssay (NCI).

Some test systems named below: NCI-H23 lung; NCI-H322M lung; HOP-62 NSCLC; NCI-H460 lung; HOP-92 NSCLC; NCI-H522 lung; A549/ATCC NSCLC; 786-0 renal; COLO 205 colon; DU-145 prostate; K-562 leukemia; MALME-3M melanoma; MDA-MB-231 breast; RXF 393 renal; SF-268 CNS; SF-295 CNS; SF-539 CNS; UACC-257 melanoma; M14 melanoma; NCI-H226 lung.
Common to all, as to assay: NCI-60 one-dose screen, 48 h (100 = growth as untreated, 0 = no growth, -100 = all killed)
Details in all cases: 10 µM unless noted

SMILES strings stand for the structures. Compounds without any hit were thinned out: in the full panel of roughly 83,000, 20% have a hit.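 For each line, cells grew in 96-well plates with the test compound present at a single concentration for 48 hours.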 Values without a mark were called inactive. Activity calls are given as the source filed them. How the source made its calls: active means growth percent below 10; inactive means the rest.

With `CC(C)(c1ccc(OCC(O)CNCc2ccco2)cc1)c1ccc(OCC(O)CNCc2ccco2)cc1` (stereo not given), the growth was 93.4% with NCI-H23 lung; 99.4% in the test on NCI-H322M lung; 82.2% in the test with HOP-62 NSCLC; 98% in the test with NCI-H460 lung; 57.4% with HOP-92 NSCLC; 86% with NCI-H522 lung. The growth with A549/ATCC NSCLC was 81.2%; in the test on 786-0 renal, 70.8%; in the test with COLO 205 colon, 85.5%; with DU-145 prostate, 92%; in the test on K-562 leukemia it was 60.8%; in the test with MALME-3M melanoma, 98%. Further, the growth with MDA-MB-231 breast was 62.4%; in the test with RXF 393 renal, 76.4%; in the test with SF-268 CNS it was 77.7%; in the test with SF-295 CNS, 95.2%; with SF-539 CNS it was 89.7%; in the test with UACC-257 melanoma, 92.8%. The growth in the test with M14 melanoma was 92.1%.

Regarding `COc1ccc(-c2nn(-c3ccc(NC(=O)c4ccc(Cl)c(C(F)(F)F)c4)cc3)cc2-c2ccncc2)cc1Cl`, the growth in the test on NCI-H23 lung was 30.2%; in the test with NCI-H322M lung, 51.5%; with HOP-62 NSCLC it was -24.9% (active); in the test with HOP-92 NSCLC, -0.441% (active); in the test with NCI-H522 lung, 30.6%; in the test on A549/ATCC NSCLC, 31%. In addition, the growth with 786-0 renal is -55.7% (active); with COLO 205 colon, -19% (active); in the test on DU-145 prostate, 45%; in the test on K-562 leukemia it was 0.122% (active); in the test on MALME-3M melanoma it was 6.68% (active); in the test on MDA-MB-231 breast, -29.6% (active). Further, the growth in the test with RXF 393 renal was -76% (active); in the test on SF-268 CNS it was 14.5%; with SF-295 CNS, -30.3% (active); in the test with SF-539 CNS it was 9.99% (active); in the test on UACC-257 melanoma, 51.2%; with M14 melanoma, 13.3%.

Regarding `COc1cc2nc(C(=O)N3CCCCC3)cc(Nc3ccccc3)c2cc1OC`, the growth in the test with NCI-H23 lung was 96.7%; with NCI-H322M lung, 96.1%; in the test on HOP-62 NSCLC it was 96%; with NCI-H460 lung, 102%; in the test on HOP-92 NSCLC it was 73.3%; with NCI-H522 lung, 65.7%. Besides, the growth is 98.1% with A549/ATCC NSCLC; 95.3% with 786-0 renal; 116% with COLO 205 colon; 92.8% in the test with DU-145 prostate; 116% in the test with MALME-3M melanoma; 88.6% with MDA-MB-231 breast. Moreover, the growth in the test with RXF 393 renal is 101%; in the test on SF-268 CNS, 84.2%; in the test on SF-295 CNS, 96.3%; in the test on SF-539 CNS, 95.5%; with UACC-257 melanoma it was 108%; in the test with M14 melanoma it was 116%.

On to `CSc1ccc(C(=O)C[n+]2cccc(C)c2)cc1`, for which the growth is 102% with NCI-H23 lung; 102% in the test on NCI-H322M lung; 107% with HOP-62 NSCLC; 109% with NCI-H460 lung; 105% in the test on HOP-92 NSCLC; 110% in the test on NCI-H522 lung. In addition, the growth in the test with A549/ATCC NSCLC is 105%; in the test on 786-0 renal, 100%; in the test on COLO 205 colon, 109%; with DU-145 prostate, 109%; in the test on K-562 leukemia, 102%; with MALME-3M melanoma, 96.6%. For the same compound, the growth is 107% in the test with MDA-MB-231 breast; 107% in the test with RXF 393 renal; 99.4% in the test with SF-268 CNS; 98.4% with SF-295 CNS; 99.7% in the test on SF-539 CNS; 98.2% with UACC-257 melanoma. Besides, the growth with M14 melanoma is 103%.

`COc1ccc2c(c1)OC(N)=C(C#N)C2c1ccc(F)cc1` (stereo not given): the growth was 49.9% in the test with NCI-H23 lung; 55.7% with NCI-H322M lung; 41.3% in the test on HOP-62 NSCLC; 15.8% with NCI-H460 lung; 59.8% with HOP-92 NSCLC; -10.1% (active) with NCI-H522 lung. Further, the growth was 45.9% with A549/ATCC NSCLC; 28.1% in the test with 786-0 renal; 30.6% in the test with COLO 205 colon; 36.8% in the test on DU-145 prostate; 12% with K-562 leukemia; 61.6% in the test on MALME-3M melanoma. Moreover, the growth with MDA-MB-231 breast was 56.7%; in the test on RXF 393 renal it was 16.1%; in the test with SF-268 CNS, 47.1%; in the test on SF-295 CNS, 23.4%; in the test with SF-539 CNS, 19.2%; in the test on UACC-257 melanoma it was 51.7%. The growth in the test with M14 melanoma was 14.1%.

Turning to `Cc1nccc2c3ccc(OCc4cn(Cc5ccc(Br)cc5)nn4)cc3n(CCCc3ccccc3)c12`, the growth in the test on NCI-H226 lung is 88.9%; in the test on NCI-H322M lung, 85.9%; in the test on HOP-62 NSCLC it was 62%; with NCI-H460 lung, 89.5%; with HOP-92 NSCLC it was 77.9%; in the test on NCI-H522 lung, 59.4%. The growth was 82.6% in the test with A549/ATCC NSCLC; 67% in the test on 786-0 renal; 92.4% in the test on COLO 205 colon; 91.9% with DU-145 prostate; 75.5% in the test on K-562 leukemia; 92.9% in the test on MALME-3M melanoma. The growth with MDA-MB-231 breast was 79.3%; with RXF 393 renal, 82%; with SF-268 CNS it was 81%; in the test on SF-295 CNS, 86.2%; with SF-539 CNS, 77%; in the test with UACC-257 melanoma, 99.3%. Further, the growth in the test with M14 melanoma is 103%.

As to `CC(=O)c1ccc2c(c1)C1C=CCC1[C@H](c1cc3c(cc1Br)OCO3)N2` (stereo not given in full), the growth was 27.1% in the test on NCI-H23 lung; 64.8% with NCI-H322M lung; 32.1% in the test with HOP-62 NSCLC; 7.92% (active) in the test on NCI-H460 lung; 16% with HOP-92 NSCLC; -10.7% (active) in the test on NCI-H522 lung. The growth in the test on A549/ATCC NSCLC was 23.4%; in the test on 786-0 renal, 10.9%; in the test with COLO 205 colon, -14% (active); with DU-145 prostate, -17% (active); with K-562 leukemia it was 4.19% (active); in the test on MALME-3M melanoma, 49.7%. The growth with MDA-MB-231 breast was 16.9%; in the test on RXF 393 renal it was -12.4% (active); in the test on SF-268 CNS, 40.6%; with SF-295 CNS it was -36.7% (active); with SF-539 CNS it was -12.1% (active); with UACC-257 melanoma, 75%. Besides, the growth with M14 melanoma was -7.21% (active).

As for `O=C(O)c1ccc(-n2cc(/C=N/Nc3ccccc3F)c(-c3ccc(O)cc3)n2)cc1`, the growth was 92.3% in the test on NCI-H23 lung; 79.1% in the test with NCI-H322M lung; 91.7% in the test on HOP-62 NSCLC; 101% with NCI-H460 lung; 95.6% with HOP-92 NSCLC; 48.3% in the test on NCI-H522 lung. Further, the growth was 86.8% in the test with A549/ATCC NSCLC; 84% in the test with 786-0 renal; 95.9% in the test with COLO 205 colon; 97% with DU-145 prostate; 13% in the test on K-562 leukemia; 92.7% with MALME-3M melanoma. For the same compound, the growth was 85.2% with MDA-MB-231 breast; 92.6% with RXF 393 renal; 78.6% with SF-268 CNS; 80.5% with SF-295 CNS; 85.9% in the test with SF-539 CNS; 103% in the test on UACC-257 melanoma. In addition, the growth in the test on M14 melanoma is 73.5%.
